Hits are enriched below; roughly 3.5% of the tested compounds scored in any of these assays.
FBW7 act: human FBW7 E3 ligase activation, primary screen. Q969H0. AlphaScreen FBW7–phospho-cyclin E peptide binding, activator screen. normalized activity (activation), % at 26.1 µM. 650,000 compounds, 0.13% hits. AID 1259310; in the data active = normalized activity above about 1.9%;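 note: purified mutant Fbw7 with reduced substrate affinity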
Target sequence (Q969H0 whole entry, looked up): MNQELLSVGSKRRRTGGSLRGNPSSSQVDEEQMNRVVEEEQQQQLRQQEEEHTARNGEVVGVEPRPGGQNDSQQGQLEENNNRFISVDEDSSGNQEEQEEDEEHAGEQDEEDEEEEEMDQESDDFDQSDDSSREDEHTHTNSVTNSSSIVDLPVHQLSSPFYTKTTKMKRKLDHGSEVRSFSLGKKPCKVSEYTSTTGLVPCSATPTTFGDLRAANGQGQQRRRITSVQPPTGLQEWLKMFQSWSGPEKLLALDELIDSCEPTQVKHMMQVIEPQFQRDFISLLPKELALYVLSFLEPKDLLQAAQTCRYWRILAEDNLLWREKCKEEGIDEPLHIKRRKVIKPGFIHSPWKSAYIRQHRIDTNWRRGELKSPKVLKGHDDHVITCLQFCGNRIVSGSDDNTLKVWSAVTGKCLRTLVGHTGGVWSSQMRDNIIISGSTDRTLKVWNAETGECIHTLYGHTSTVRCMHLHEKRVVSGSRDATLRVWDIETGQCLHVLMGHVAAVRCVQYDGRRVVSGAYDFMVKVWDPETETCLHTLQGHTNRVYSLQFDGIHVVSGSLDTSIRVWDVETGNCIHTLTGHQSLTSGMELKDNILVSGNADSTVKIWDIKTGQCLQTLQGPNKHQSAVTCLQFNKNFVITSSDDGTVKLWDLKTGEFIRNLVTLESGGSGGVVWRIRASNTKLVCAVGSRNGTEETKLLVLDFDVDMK
GPR151 ag: activators of human GPR151. activation, % at 11.2 µM. PathHunter beta-arrestin GPR151 cells, luminescence. 650,000 compounds, 1% hits. AID 1508602. Q8TDV0; in the data active = activation above about 4.9%;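 note: 0% = median of compound wells and 100% = cells with positive control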
TEAD-YAP inh: TEAD-YAP interaction inhibition; HEK-TIYL cells, TEAD-Gal4/YAP UAS-luciferase luminescence; inhibition, % at 9.12 µM; 640,000 compounds, 1.4% hits; AID 1259422; in the data active = inhibition above about 32%;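 note: 0% = median of test compound wells and 100% = reference inhibitor wells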
MITF primary: blocks human microphthalmia-associated transcription factor. O75030. AlphaScreen MITF homodimerization, bead proximity signal. inhibition, % at 2.6 µM. 650,000 compounds, 0.91% hits. AID 1259374; in the data active = inhibition above about 50%;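 note: 0% = vehicle wells with protein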
MITF inh conf: confirmation of human MITF inhibitors; shares compounds with MITF primary; AlphaScreen MITF homodimerization, biotin/His-MITF beads; inhibition, % at 2.6 µM; 4,700 compounds, 16% hits;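 active = inhibition above a cutoff derived from the DMSO control wells, cut at about 28% in these data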;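 note: 0% = MITF dimer wells with DMSO only; inhibitors lower the bead chemiluminescence by keeping MITF from dimerizing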
AS interf DR: optically interferes with AlphaScreen signal in dose response; shares compounds with MITF primary; AlphaScreen optical interference counterscreen, cell-free; IC50, µM; 480 compounds, 6% hits; call rule not given here
AlphaScreen intf2: AlphaScreen optical interference, counter-screen; shares compounds with MITF primary; LysRS AlphaScreen counterscreen, signal interference, triplicate; inhibition, % at 2.6 µM; 4,700 compounds, 7.6% hits; AID 1259376;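 active = inhibition above a cutoff derived from the DMSO control wells, cut at about 30% in these data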
Active calls of the source: *; · = not tested or not shown.

SMILES	FBW7 act	GPR151 ag	TEAD-YAP inh	MITF primary	MITF inh conf	AlphaScreen intf2	others
COC(=O)c1cccc(C(=O)Oc2ccc(Br)cc2)n1	-0.2	0.9	-0.3	-1.2	·	·
O=C(CN1C(=O)CCC1=O)Nc1nc(-c2ccc3c(c2)CCCC3)cs1	0.1	0.5	-5.3	9.1	·	·
Nc1nc(Nc2ccc3ncccc3c2)nc2c1ncn2-c1ccsc1	38.3*	-0.1	5.7	-13.7	·	·
c1ccc(COc2ccc(OCCN3CCNCC3)cc2)cc1	-0.3	1.8	-11.3	70.5*	6.1	-3.5
CC1CCC(N2CCN(Cc3ccco3)CC2)CC1 (stereo not drawn)	0.0	0.5	7.9	71.1*	27.5*	11.5	AS interf DR=>6.25
C[C@H]1NC(=O)[C@@H]2C[C@H](NC(=O)NC3CCCCC3)CN2C1=O	-0.1	1.0	-0.3	9.2	·	·
O=C(CC(NCc1ccccn1)C(=O)O)Nc1cccc(Cl)c1 (stereo not drawn)	-0.7	-0.6	-7.8	111.6*	83.5*	100.3*
CC(C)C(=O)Nc1c2c(nc3c1CCC3)CCC2	-0.1	0.8	-16.9	-10.2	·	·
CCOC1=CC(c2ccc3c(c2)OCO3)CC(=O)c2c(C)oc(C)c21 (stereo not drawn)	-0.2	0.4	12.3	57.1*	42.4*	22.0	AS interf DR=>6.48
COc1ccc(OC)c(CN2CCN(Cc3ccccc3Cl)CC2)c1	-0.2	-1.1	-1.6	76.5*	13.6	16.0
O=C(c1cccc(F)c1)N1CCN(Cc2ccccc2Cl)CC1	0.0	1.2	2.9	57.3*	-3.9	-0.7
CC(C(=O)Nc1ccccc1-c1ccccc1)N1CCN(C)CC1 (stereo not drawn)	-0.1	-0.1	-5.1	68.1*	-2.8	-1.0
COc1cccc(/C=N/NC(=O)c2cc(-c3ccc(C)o3)[nH]n2)c1O	0.4	-0.8	22.0	40.6	·	·
CCCCN(Cc1ccco1)C(=O)C(=O)Nc1ccc2nc3n(c(=O)c2c1)CCCCC3	1.0	-1.0	-1.7	75.9*	7.8	20.9
Cc1ccc(CS(=O)Cc2ccc(C(=O)N3CCN(c4ccccc4)CC3)o2)cc1 (stereo not drawn)	0.7	-0.8	16.7	10.8	·	·
Cn1c(CN2CCN(Cc3ccccc3)CC2)nc(=O)c2ccccc21	0.0	-1.2	-3.7	71.4*	-16.8	2.6
CSc1ccc(C(=O)O)s1	0.4	1.6	-1.9	75.2*	34.8*	7.3	AS interf DR=>10.2
CCCNc1cc(N2CCCC2CO)ncn1 (stereo not drawn)	0.0	0.5	-5.6	4.8	·	·
CC(c1ccccn1)N(CCN(C)C)C(=S)Nc1cccc(F)c1 (stereo not drawn)	-1.6	2.4	4.5	87.5*	42.5*	95.9*
FC(F)(F)c1ccccc1CN1CCN(c2ncccn2)CC1	0.3	0.6	6.6	50.8*	15.4	6.5
COc1ccc(C(=O)N2CCN(Cc3cccc(Br)c3)CC2)cc1	0.1	0.4	-1.9	51.4*	6.4	13.5
COc1ccc(C(=O)c2sc3nc(C)cc(-c4cccs4)c3c2N)cc1	0.2	0.1	-1.9	1.9	·	·
CCc1ccc(N2C(=O)C(Cl)=C(Nc3ccccc3OC)C2=O)cc1	-0.5	-0.6	-2.7	9.6	·	·
O=C(CNCc1ccc2c(c1)OCO2)Nc1ccc(N2CCCC2)cc1	-0.1	0.3	-1.2	61.6*	21.4	23.4
COc1ccc(/C(C)=N/NC(=O)c2ccccc2)cc1OC	0.0	0.6	-51.9	-5.0	·	·
SMILES	FBW7 act	GPR151 ag	TEAD-YAP inh	MITF primary	MITF inh conf	AlphaScreen intf2	others
N/C(=N\OC(=O)c1ccccc1)c1ccc(Cn2cc(C(F)(F)F)ccc2=O)cc1	0.1	0.1	2.1	53.7*	10.2	11.6
COc1ccc(CCNCC(=O)Nc2ccccc2N2CCCCC2)cc1	0.0	0.1	-4.1	60.7*	8.8	15.8
COc1ccc(Br)cc1CN1CCN(C(=O)c2ccccc2F)CC1	1.0	-2.6	-3.0	64.5*	5.0	14.9
COc1cccc(CNC(=O)c2ccc3nc(-c4cccs4)c(-c4cccs4)nc3c2)c1	-0.1	-0.4	-2.3	8.9	·	·
O=c1[nH]cccc1-c1ccc(Nc2nccc(-c3ccc4nc(C5CC5)[nH]c(=O)c4c3)n2)cc1	0.3	-0.1	4.3	64.4*	62.0*	-90.3	AS interf DR=>6.48
O=C1c2cccc3c(Br)ccc(c23)C(=O)N1O	-0.1	-1.2	11.1	-1.4	·	·
COc1cc(N2CCOCC2)ccc1Nc1cc(NC(C)(C)c2ccccc2)c(C(F)(F)F)cn1	0.1	-1.9	-0.8	57.9*	44.2*	16.8	AS interf DR=>6.48
CC(Oc1ccc2c(C(F)(F)F)cc(=O)oc2c1)C(=O)NN (stereo not drawn)	-0.2	3.5	0.6	57.8*	44.2*	-4.4	AS interf DR=>6.56
CCCC(C)C(=O)Nc1ccccc1C (stereo not drawn)	0.5	-0.4	2.3	51.0*	0.7	9.4
COc1cc(OC)c(CN2CCN(Cc3ccc4c(c3)OCO4)CC2)cc1Br	0.0	3.5	-4.8	39.3	·	·
COc1ccc(Br)cc1C(=O)N/N=C/c1ccccc1F	0.2	-0.7	-1.6	66.8*	7.0	7.0
Oc1ccc(CNc2cccc(F)c2)c2cccnc12	-1.3	-0.8	54.9*	61.9*	98.0*	100.3*
O=C1N[C@@H](CSCc2ccccc2)C(=O)N2CCN(C(=O)NC3CCCCC3)C[C@H]12	-0.3	4.0	9.2	64.9*	71.9*	-3.6	AS interf DR=>6.48
O=C(CNCCCN1CCOCC1)Nc1ccc2c(c1)OCO2	-0.1	-0.9	1.8	70.8*	3.9	11.6
CC(C)(C)N(Cc1ccccc1)C(=O)CSc1nnnn1-c1ccc(O)cc1	0.1	0.3	-5.9	-0.6	·	·
S=c1oc(-c2ccc(Br)cc2)nn1CN1CCOCC1	0.3	-0.1	3.3	0.6	·	·
O=c1/c(=C\c2ccccc2)sc2nc3ccccc3n12	-0.1	1.2	-17.9	-4.1	·	·
C=CCn1c(C)cn2c3c(=O)n(CC(C)C)c(=O)n(C)c3nc12	-0.1	1.3	6.4	-7.2	·	·
Cc1ccc(S(=O)(=O)N2CCN(CCC#N)CC2)cc1	0.1	3.2	4.9	62.4*	-5.1	1.6
Clc1cccc(C2C=C(c3ccc(I)cc3)Nc3nnnn32)c1 (stereo not drawn)	-0.1	-0.8	4.8	8.4	·	·
COCCn1c(SCC#N)nnc1-c1ccccc1	0.3	0.9	5.5	65.3*	15.2	18.3
CCOc1cc(Cl)c(/C=C2/NC(=O)NC2=O)cc1OCC	-0.1	-1.0	-10.6	3.7	·	·
C1=CC2CC1CC2CN1CCN(C2CCC(c3ccccc3)CC2)CC1 (stereo not drawn)	0.0	0.3	3.9	63.0*	-15.9	3.5
CCSc1nnc(C2CCN(CC(=O)N3CCOCC3)CC2)n1C	0.2	0.8	4.0	10.2	·	·
O=c1c(Nc2ccc(Cl)cc2)c(-c2ccccc2)c1=O	-0.1	0.4	-2.1	9.3	·	·
OCCN1CCN(Cc2ccc(OCc3ccccc3)cc2)CC1	-0.1	1.2	9.8	27.7	·	·
N#CCc1nc2ccccc2[nH]1	-0.1	1.3	-39.3	-0.4	·	·
COc1cccc(NC(=O)CN(C)CC(=O)Nc2ccc(C)c(F)c2)c1	-0.3	0.7	3.4	91.2*	10.4	20.1

Bioassay records: PubChem, The Scripps Research Institute Molecular Screening Center
